Source: PubChem
Autofluor 339: intrinsic fluorescence of library compounds, ex339/em460 – biochemical, MLSMR library, data from DPM-DC assay, artefact control, profiling panel; fluorescence fold increase at 10 µM; 65,000 tested, 5.5% active; compound autofluorescence, ex339/em460 nm, NADH buffer; hits give high values; 1 = no-compound wells, NADH background;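 active = at 10 µM, mean starting fluorescence two-fold or more over control wells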;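 note: signal is the first read of a kinetic run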
Spn DPM-DC inh: S. pneumoniae DPM-DC inhibition | purified DPM-DC, PK/LDH coupled NADH fluorescence | calls only at 10 µM | 65,000 tested, 0.49% active | AID 556;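 active = the 320 compounds with the highest percent inhibition in the single-dose primary screen, excluding strongly autofluorescent ones, cut at about 32% in these data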;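 note: kinetic rate of NADH fluorescence loss reporting ADP formed by the decarboxylase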
Spn MK inh: blocks S. pneumoniae mevalonate kinase; purified MK, PK/LDH-coupled NADH absorbance 340 nm; inhibition, % at 10 µM; 65,000 tested, 0.48% active; AID 555;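 active = ranked among the strongest by inhibition in the single 10 µM screen, a fixed top-ranked set picked for dose follow-up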
Spn PMK inh: blocks S. pneumoniae phosphomevalonate kinase | purified PMK, PK/LDH-coupled NADH absorbance 340 nm | inhibition, % at 10 µM | 65,000 tested, 0.49% active;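 active = top-ranked compounds by inhibition in the single 10 µM screen, taking a fixed number of the strongest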;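 note: 0% = full reaction with DMSO carrier and 100% = background rate without enzyme reaction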
A340 absorber: compound absorbs light at 340 nm | compound absorbance at 340 nm, fold over control | fold change at 10 µM | 65,000 tested, under 10 active;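 active = at 10 µM dose, initial 340 nm absorbance at least 2 fold that of control wells; inactive = change under 2 fold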;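 note: initial absorbance extrapolated from kinetic A340 decline of NADH oxidation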
NADH coupling: inhibition of NAD/NADH coupling enzymes, library profiling. coupled PK/LDH NADH assays, four targets. IC50, µM (series often up to 10 µM), for the others: at the top dose inhibition. 65,000 tested, 0.02% active;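 active = single-dose screening hits from any of four coupled enzyme assays that gave an IC50 when retested across doses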;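 note: the DPM-DC format reads NADH fluorescence rather than 340 nm absorbance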
* hit, by the source's call; i = inactive; nt = not tested or not shown; + = active, no number. Shown are actives, neighbours in structure and some others; about 6.5% of the full set was active somewhere.

SMILES	Autofluor 339	Spn DPM-DC inh	Spn MK inh	Spn PMK inh	A340 absorber	NADH coupling
Cc1nc(N)c(C#N)c(-c2ccccc2)c1C	1.3	i	7	0	1.1	3%
COc1ccccc1-c1nc(C(N)=O)c2[nH]c(=O)n(-c3cccc(C)c3)c2n1	3.9*	+	3	12	1	23%
CCN(CC)C(=O)CSc1ncnc2c(-c3cccs3)nsc12	2.6*	i	0	10	1.1	11%
COCCCNC(=O)c1ccc(N2CCCC2)c(NS(=O)(=O)c2ccc(C)cc2)c1	1	i	8	25*	1.1	11%
CCC(=O)N(Cc1cc2cc(OC)ccc2[nH]c1=O)c1cccc(C)c1	3*	i	5	10	1	11%
COc1cccc(CN2CCN(C(=O)CC(C)C)CC2)c1	1	i	61*	7	1.1	7%
O=C(Nc1cc2nn(-c3ccccc3)nc2cc1Cl)c1ccco1	3.8*	nt	12	7	1.2	10%
NC(=O)CSc1nnc(-c2ccc(S(=O)(=O)N3CCOCC3)cc2)n1CC1CCCO1 (stereo not drawn)	1.1	i	12	14	0.96	9%
Cc1cc(=O)oc2cc(OCC(=O)N3CCc4ccccc4C3)ccc12	2	i	11	3	1.1	9%
O=C(Nc1nnc(-c2ccc3c(c2)OCCO3)o1)c1ccc(Cc2ccccc2)cc1	2.1*	nt	0	9	1.1	5%
COC(=O)c1[nH]c2cc(OC)ccc2c1NC(=O)CCN1CCN(Cc2ccc3c(c2)OCO3)CC1	1.4	i	5	6	1.1	4%
COCCn1c(N)c(C(=O)OCc2ccccc2)c2nc3ccccc3nc21	3.8*	nt	0	8	1.1	4%
COc1ccc(-c2cc(C(=O)NCC(C)C)no2)cc1	1.1	i	0	18	1	6%
CC1CN(c2nc3c(c(=O)[nH]c(=O)n3C)n2Cc2ccccc2F)CC(C)O1 (stereo not drawn)	1.1	i	3	0	1.1	1%
Cc1cc(C)n(C(=O)c2ccc(C)c(S(=O)(=O)N3CCCC3)c2)n1	1.1	i	10	4	1	8%
CCOC(=O)C(C)Sc1nc(-c2ccco2)cc(C(F)(F)F)c1C#N (stereo not drawn)	2.8*	i	12	11	1.1	8%
Cn1c(NCCCN2CCOCC2)nc2c1c(=O)n(Cc1ccc(Cl)c(Cl)c1)c(=O)n2C	1.1	i	8	7	1.1	5%
CCN(CC)CCN1C(=O)C(=O)/C(=C(/O)c2ccc(C)cc2)C1c1cccnc1 (stereo not drawn)	1.1	i	6	6	1	6%
COc1ccc(-c2nsc3c(N4CCN(C(=O)c5ccco5)CC4)ncnc23)cc1	2.8*	+	9	11	1.1	18%
CCCCOc1ccc(-c2nnc(-c3ccncc3)o2)cc1	3*	i	10	15	1	14%
O=C(Nc1c(-c2ccccc2)nc2sccn12)c1ccccc1	1.1	i	15	40*	1	18%
CCOc1cc(C2Nc3ccccc3C(=O)N2c2ccccc2OC)ccc1O (stereo not drawn)	2.5*	nt	0	5	1	2%
CCOC(=O)N1CCN(C(=O)c2ccc(CN(c3ccccc3)S(C)(=O)=O)cc2)CC1	1.1	i	9	0	1.1	3%
CCN1CCN(CCCNC(=O)C2c3ccccc3C(=O)N(C)C2c2ccc(OC)cc2)CC1 (stereo not drawn)	1	i	3	0	1	2%
COc1ccc(CC(NC(C)=O)C(=O)N2CCN(C(=O)Nc3ccc(Cl)cc3)CC2)cc1OC (stereo not drawn)	1.1	i	2	3	1	2%
SMILES	Autofluor 339	Spn DPM-DC inh	Spn MK inh	Spn PMK inh	A340 absorber	NADH coupling
Cc1ccc2[nH]c(=O)c(CN(Cc3ccc4c(c3)OCO4)Cc3nnnn3Cc3ccco3)cc2c1	1.1	i	8	11	1	4%
C=CCn1c(=N)c(C(=O)OCC)cc2c(=O)n3cccc(C)c3nc21	2.3*	nt	0	0	1.1	0%
Cc1ccc(CNC(=O)CSc2nc(N3CCCCC3)nc(N3CCCCC3)n2)cc1	1.1	i	6	2	1	3%
COC(=O)c1cc2oc(C)cc2n1CC(=O)Nc1ccc(OC)c(OC)c1OC	1.1	i	7	8	1	6%
CC(Sc1nnc(-c2cc3ccccc3o2)n1-c1ccccc1)C(=O)O (stereo not drawn)	1.1	i	3	3	1	2%
O=C(C1COc2ccccc2O1)N1CCc2ccccc21 (stereo not drawn)	0.95	i	6	21	0.97	10%
O=C(c1ccco1)N1CCN(c2nc3ccccc3c(=O)n2-c2ccccc2)CC1	1.8	i	4	4	1.1	3%
N#Cc1c(N)n(CCNC(=O)c2cccs2)c2nc3ccccc3nc12	3*	nt	10	7	0.99	4%
Cc1cc(NC(=O)CSc2nc(-c3cccs3)cc(C(F)(F)F)n2)no1	1.2	i	0	15	1.1	6%
COc1ccc(-c2nn(C)c3sc(C(=O)NCc4ccco4)cc23)cc1OC	3.1*	i	6	12	1	8%
O=C(O)CCCNS(=O)(=O)c1ccc(Br)s1	1.1	i	9	3	1	4%
CCOc1cccc(OCCOCCN2CCCC2)c1	1	i	45*	5	1	6%
Cc1ccc(S(=O)(=O)Nc2cc(C(=O)NCCN3CCCC3)ccc2N2CCCCC2)cc1	1.4	i	10	15	1	8%
Cc1cc(NC(=O)c2cc(C)on2)no1	1.1	i	8	9	1	7%
CCOC(=O)C1=C(C)NC(C)=C(C(=O)OCC)C1c1cc2ccc(C)cc2[nH]c1=O	2.2*	+	9	11	1.1	19%
CC1CN(c2oc(-c3ccco3)nc2C#N)CC(C)O1 (stereo not drawn)	3.8*	nt	13	7	1.1	10%
COc1ccc2nc(C)c3c(c2c1)OC(C)C3 (stereo not drawn)	1.7	i	3	0	1.1	2%
CCCCc1nc(NCC2CCCO2)c(C#N)c2c1COC(C)(C)C2 (stereo not drawn)	2.4*	nt	4	5	1	5%
CCC1CCCCN1C(=O)CSc1nnc(-c2c[nH]c3ccccc23)o1 (stereo not drawn)	1.1	i	9	16	0.97	11%
Cn1c2ccccc2c2c(C(=O)N3CCN(c4ccccn4)CC3)cn(C3CCCC3)c(=O)c21	1.8	i	6	17	1.1	12%
C=CCNc1oc(-c2ccc(OC)cc2)nc1C#N	3.7*	nt	3	3	1	3%
CC(=O)Nc1ccc(C2NC(=O)c3ccccc3O2)cc1 (stereo not drawn)	1.2	i	2	5	1.1	2%
CCNc1oc(-c2cccc3ccccc23)nc1C#N	2.1*	nt	8	0	1.1	4%
COc1ccc2[nH]c(C)c(CN3CCC(C)CC3)c(=O)c2c1	1.7	i	0	0	1.1	4%
COCCn1cc(C(=O)N2CCC(C)CC2)c2c3ccccc3n(C)c2c1=O	4.8*	nt	8	9	1.1	9%
